Test results from PubChem BioAssay AID624202 (National Center for Advancing Translational Sciences (NCATS), 2012).
Screen size: about 380,000 compounds; about 4,000 (1.1%) were called active. Another 3% or so got no clear call; they are omitted. The call rests on the fitted dose curve; in most records, active means well fitted activation curve with a large enough effect; inconclusive means small, poorly fitted or top-dose-only effect; inactive means no such curve, though single readings can be large or run the other way. For the sample, actives were picked, then their nearest neighbours and some compounds at random.

Test: qHTS Assay to Identify Small Molecule Activators of BRCA1 Expression; further: nearly all actives have a fitted effect of over 80% in size
Conditions: MCF7-BRCA1-FFLuc reporter, luminescence, 48 h; series mostly up to 46.1 µM
Method in brief: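 Luminescence from a BRCA1-driven firefly luciferase in MCF7 cells was read after 48 h compound exposure at 37 C. Data normalized against DMSO and a 10microM genistein activation control, then curve-fitted across the titration.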
Potency means the concentration at half of the fitted maximal effect.

Potency, active:
Cc1ccc(NC(=O)c2ccco2)cc1 7.94 µM
O=C(CSCc1cccs1)N1CCCC1 12.6 µM
CC(C)(C)C(=O)Nc1ccc(-c2cn3cccnc3n2)cc1 2.82 µM
O=C(Nc1cccnc1Cl)c1cc(-c2ccccc2O)on1 8.91 µM
COc1ccc(C2=Nc3cc(C)ccc3OC2)cc1 11.2 µM
Cc1ccn(-c2cccc(-n3ccc(C)n3)n2)n1 12.6 µM
CCCCC(=O)Nc1ccc2c(c1)OCCO2 7.08 µM
CC1(C)C=Cc2c(ccc3c2OC[C@@H](c2ccc(O)cc2O)C3)O1 11.2 µM
COc1ccc(N=C(C)c2sc3ccccc3c2O)cc1 5.01 µM
O=C(NC1=NCCS1)c1ccc(Cl)s1 5.62 µM
Cc1cc(C(=O)COc2ccccc2Cl)c(C)n1C1CC1 12.6 µM
COc1ccc2[nH]cc(CCN3C(=O)c4ccc(C(=O)O)cc4C3=O)c2c1 10 µM
COc1ccc(-c2csc(Nc3cccc(C)n3)n2)cc1OC 2.82 µM

Potency, inactive:
O=C(c1cc(COc2cccc(C(F)(F)F)c2)on1)N1CCSCC1
Cc1ccc(-c2nnc(CN3CCN(C)CC3)o2)cc1
CSc1n[nH]c(-c2ccco2)n1
O=C(OCc1ccc(-c2ccccc2)cc1)c1cccc(O)c1
CN(C(=O)C1CCOC1)c1nnc(-c2cccnc2)s1 (configuration not stated)
c1ccc(Cn2nnc3c(N4CCCCC4)ncnc32)cc1
Cc1oc2ncnc(N3CCCCC3)c2c1C(=O)N1CCN(c2cccc(Cl)c2)CC1
Brc1cccc[n+]1Cc1cccc(C[n+]2ccccc2Br)c1
COc1ccccc1C(=O)OCc1cc(=O)n2nc(-c3cccs3)sc2n1
Cc1ccc(N2CCN(C(=O)CCc3c(C)nc4c(c3C)c(=O)n(C)c(=O)n4C)CC2)c(C)c1
N/C(=N\OC(=O)CC1CCCCC1)c1ccccc1
CCOc1ccc(NC(=O)Cn2c(=O)n(CCCC(=O)NCc3ccc4c(c3)OCO4)c(=O)c3ccccc32)cc1
CCc1ccccc1OCC(=O)Nc1ccc2c(c1)OCCO2
COc1ccc(Cl)cc1C(=O)Nc1ccc(N(C)C(C)=O)cc1
CCNC(=O)c1sccc1-n1cccc1
O=S(=O)(c1cccc(C(F)(F)F)c1)N1CCN(c2nc(-c3cccs3)nc3ccccc23)CC1
CS(=O)(=O)c1ccc(C(=O)NNC(=O)c2cccs2)cc1
COc1ccc(CCN2C(=O)CC(N3CCC(C(N)=O)CC3)C2=O)cc1OC (configuration not stated)
Cc1cccc(NC(=O)CSCC(=O)Nc2nnc(C3CC3)s2)c1
Cc1cccc(OCC(O)Cn2c(=N)n(CCN3CCOCC3)c3ccccc32)c1 (configuration not stated)
CCC(C(=O)Nc1cc(OC)ccc1OC)n1c(=O)c(C(F)(F)F)nc2ccccc21 (configuration not stated)
COc1ccc(NC(=O)c2cnc(Nc3ccc(C)c(Cl)c3)c3ccccc23)cc1OC
CCc1ccc(CNC(=O)c2cc3cc4ccc(OC)cc4nc3o2)cc1
CC(=O)NN=C(C)c1ccc(NC(=O)C2CC2)cc1
O=C(NCCOc1ccccc1Cl)C(=O)Nc1ccccc1
CC(NC(=S)Nc1ccc(OC(F)F)cc1)c1ccc(F)cc1 (configuration not stated)
COc1cc(-c2nnn(CC(=O)NCc3ccccc3)n2)cc(OC)c1OC
Cc1ccc(-c2nc(=N)sn2Cc2ccccc2)cc1
Cc1cc(F)ccc1NS(=O)(=O)c1ccc(-n2cccn2)cc1
Cc1cccc(N2CCN(C(=O)c3oc(=O)c4ccccc4c3-c3ccccc3)CC2)c1C
NS(=O)(=O)c1ccc(NC(=S)NNC(=O)c2cccs2)cc1
CN(C)/C=C/C(=O)c1cnc2sccn2c1=O
CCOc1ccc(C(=O)CCN2CCOCC2)cc1
O=C1N/C(=N\N=C\c2ccco2)SC1Cc1ccc(F)cc1 (configuration not stated)
CN1CCN(S(=O)(=O)c2ccc(NC(=O)c3ccco3)cc2)CC1
CC(=O)c1ccc(Nc2nc(C(N)c3ccccc3)cs2)cc1 (configuration not stated)
COc1ccc(-c2nc(C)c(CCNC(=O)c3ccc(C(F)(F)F)cc3)s2)cc1OC
CCN(CC)/[N+]([O-])=N/OCOC(=O)Cc1c(C)n(C(=O)c2ccc(Cl)cc2)c2ccc(OC)cc12
COc1ccc(-c2nc3nc(C)cc(C)n3c2Nc2c(C)cccc2C)cc1
COc1cccc(CNC(=O)CN2C(=O)CCc3cc(S(=O)(=O)N4CCOCC4)ccc32)c1
CC(=O)c1ccc(NC(=O)c2cc(-c3cccs3)on2)cc1
Cc1nc(N2CCOCC2)sc1C(=O)NN
O=C(Nc1ccc(Cl)cc1)c1cnn2c1NC(=C1CC1)C=C2C(F)F
Cc1c(C(=O)NCCCc2ccccc2)cccc1[N+](=O)[O-]
Cn1c(CCN2CCN(c3ccccn3)CC2)nc2cc(NS(=O)(=O)c3ccc(F)cc3)ccc21
CCOC(=O)c1ccc(NC(=O)CCn2cnnn2)cc1
Cc1ccc(-c2noc(CSc3nnc(-c4ccc(Cl)cc4)n3C)n2)cc1
Cc1ccsc1C(=O)NC1CCCCC1C (configuration not stated)
Cc1cnc(C(=O)OCC(=O)N2CCc3ccccc32)cn1
CN(CC(=O)Nc1cccc(C(F)(F)F)c1)S(=O)(=O)c1cccs1
O=C(C1CC1)N1CCc2cc(Br)cc(S(=O)(=O)N3CCN(c4ccccc4F)CC3)c21
CCOc1ccc(CCNC(=O)CN(c2ccc(C)cc2)S(=O)(=O)N(C)C)cc1OCC
CC(C)CC(=O)NC(=S)Nc1ccc(F)cc1F
CCOc1ccc(NC(=O)CSc2nnc3c(n2)[nH]c2ccc(S(=O)(=O)N4CCOCC4)cc23)cc1
